A selection: hits, their analogues and other compounds. The true share with any hit is near 1.2%.
EPAC2 agonist: qHTS for Agonist of cAMP-regulated guanine nucleotide exchange factor 4 (EPAC2): primary screen. Potency, µM (top dose mostly 154 µM), inactives show at the top dose activation, hits mostly activators. EPAC2 activation, biochemical qHTS; response scale: 100% = 6.5 mM cAMP response. actives 0.079% (n = 360,000). Rap guanine nucleotide exchange factor 4 (Homo sapiens), Q8WZA2; note: nearly all actives have a fitted effect of over 50% in size
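EPAC2 (100 nM) mixed with Rap1B loaded with BODIPY-GDP (250 nM) plus 50 uM unlabeled GDP; compounds pinned in, 5 min RT, then read every 5 min for 30 min (ex 480, em 540 nm). Normalized to cAMP control.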
USP1 inh: Inhibitors of USP1/UAF1: Primary Screen; recombinant USP1/UAF1, Ub-Rhodamine cleavage fluorescence; Potency, µM (doses to about 57.1 µM), for inactives: at the top dose activity change, negative = inhibition, usual class: inhibitors; actives 0.23% (n = 390,000); note: % is set by controls: 0 for no effect and ±100 for the full control effect; nearly all actives have a fitted effect of over 60% in size
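Step one: compound is pinned into 1nM USP1/UAF1 in HEPES pH 7.8 buffer with TCEP. Step two: 15 min room-temperature incubation. Step three: Ub-Rho (150nM final) starts cleavage, tracked by fluorescence over six one-minute reads.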
VDR inhibitor: Inhibitors of the vitamin D receptor (VDR): qHTS; Vitamin D3 receptor (Homo sapiens), P11473; Potency, µM, for inactives: max response, negative = inhibition, usual class: inhibitors; VDR-SRC2-3 peptide fluorescence polarization, 2 h; actives 0.93% (n = 400,000); note: % is set by controls: 0 for no effect and ±100 for the full control effect
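Two reagent solutions held at 4 deg C in the dark were dispensed, compounds pinned at 23 nl, and the mixture incubated 2 h at room temperature. Read-out: fluorescence polarization of VDR–SRC2-3 peptide binding.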
EPAC1 ag: qHTS for Agonist of cAMP-regulated guanine nucleotide exchange factor 3 (EPAC1): primary screen; actives 0.073% (n = 360,000); Potency, µM (top dose mostly 154 µM), without a hit: at the highest dose activation, usual class: activators; Rap guanine nucleotide exchange factor 3 (Homo sapiens), O95398; EPAC1 agonist qHTS, biochemical assay; response scale: 100% = response to 6.5 mM cAMP; AID 720707, 2013; note: nearly all actives have a fitted effect of over 60% in size
Target sequence (O95398 whole entry, looked up): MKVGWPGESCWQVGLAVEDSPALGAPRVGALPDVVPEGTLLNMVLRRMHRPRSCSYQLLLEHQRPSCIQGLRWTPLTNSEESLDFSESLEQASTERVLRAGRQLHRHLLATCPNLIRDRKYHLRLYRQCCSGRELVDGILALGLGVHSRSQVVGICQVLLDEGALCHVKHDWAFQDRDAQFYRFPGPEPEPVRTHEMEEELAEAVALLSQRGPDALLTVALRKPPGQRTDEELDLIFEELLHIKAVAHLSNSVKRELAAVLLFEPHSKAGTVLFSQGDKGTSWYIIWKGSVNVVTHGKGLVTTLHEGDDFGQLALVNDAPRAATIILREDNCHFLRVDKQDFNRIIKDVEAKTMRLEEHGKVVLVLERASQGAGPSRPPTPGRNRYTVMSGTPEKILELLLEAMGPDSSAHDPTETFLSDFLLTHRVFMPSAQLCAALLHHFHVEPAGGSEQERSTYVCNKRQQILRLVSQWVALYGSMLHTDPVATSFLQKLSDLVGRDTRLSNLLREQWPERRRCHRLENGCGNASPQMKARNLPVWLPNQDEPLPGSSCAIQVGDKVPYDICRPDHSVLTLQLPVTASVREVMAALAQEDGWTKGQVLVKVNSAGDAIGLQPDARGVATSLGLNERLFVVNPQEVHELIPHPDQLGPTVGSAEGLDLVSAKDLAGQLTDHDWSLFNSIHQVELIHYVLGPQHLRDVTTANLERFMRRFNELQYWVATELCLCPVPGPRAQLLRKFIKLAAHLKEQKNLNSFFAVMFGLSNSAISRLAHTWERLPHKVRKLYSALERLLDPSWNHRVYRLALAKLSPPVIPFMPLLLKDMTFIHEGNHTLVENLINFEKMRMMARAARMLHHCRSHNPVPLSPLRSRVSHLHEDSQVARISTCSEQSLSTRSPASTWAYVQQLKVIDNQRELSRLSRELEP
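Nucleotide exchange assay: 100 nM EPAC1 with 250 nM Rap1B loaded with BODIPY-GDP and 50 uM GDP, room temperature. Fluorescence (480/540 nm) read every 5 min for 30 min; signal change normalized to 6.5 mM cAMP as full agonist.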
EPAC1 antagonist: qHTS for Antagonist of cAMP-regulated guanine nucleotide exchange factor 3 (EPAC1): primary screen. Potency, µM (doses to about 115 µM), without a hit: top-dose activity change, negative = inhibition, usual class: inhibitors. EPAC1 GEF assay, Rap1b-BODIPY-GDP exchange fluorescence. Rap guanine nucleotide exchange factor 3 (Homo sapiens), O95398. actives 0.14% (n = 360,000). AID 720709, 2013;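 note: plate controls were vehicle for no effect and positive control for full effect; nearly all actives have a fitted effect of over 50% in size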
EPAC2 antagonist: qHTS for Antagonist of cAMP-regulated guanine nucleotide exchange factor 2 (EPAC2): primary screen; Rap guanine nucleotide exchange factor 4 (Homo sapiens), Q8WZA2; EPAC2 GEF exchange of Rap1B-BODIPY-GDP, fluorescence; Potency, µM (doses to about 114 µM), for the others: top-dose activity, negative = inhibition, usual class: inhibitors; actives 0.18% (n = 360,000); AID 720708, 2013; note: % is set by controls: 0 for no effect and ±100 for the full control effect; nearly all actives have a fitted effect of over 45% in size
Starred values were filed as active, the others as inactive; ? = inconclusive; nt = not tested or not shown; ! = repeats disagree; [ ] = remark or other dose. Calls come from the whole dose curve; as a rule, active = well fitted curve in the direction sought with a large enough effect; inconclusive = small, poorly fitted or top-dose-only effect, or another doubt; inactive = no such curve, though single readings can be large; an effect the other way counts as inactive or inconclusive. Potency is the fitted concentration of half-maximal effect.

SMILES	EPAC2 agonist	USP1 inh	VDR inhibitor	EPAC1 ag	EPAC1 antagonist	EPAC2 antagonist
NCC[C@H](NC(=O)[C@@H](N)CCCN=C(N)N[N+](=O)[O-])C(N)=O	nt	nt	6%	nt	nt	nt
CCN(CCNc1ccc([N+](=O)[O-])c2cccnc12)S(=O)(=O)c1ccccc1	-22%	-11%	-5%	3%	16%	12%
CCOC(=O)c1c(N)n(CCN2CCCCC2)c2nc3ccccc3nc12	1%	-7%	2%	-2%	-9%	8%
O=C1C(=O)C(Cl)=C(Cl)C(Cl)=C1Cl	7%	nt	nt	11%	?	-6%
O=C1C(Cl)=C(N2CCOCC2)C(=O)N1c1ccccc1F	3%	-22%	14µM*	-8%	11%	15%
Oc1ccc2c3c1O[C@H]1c4oc5ccccc5c4C[C@@]4(O)C(C2)N(CC2CC2)CCC314 (stereo not given in full)	nt	nt	-3%	nt	nt	nt
CC(=O)OC1CC(OC(C)=O)[C@]2(C)C(CC(OC(C)=O)[C@]3(C)C2CC[C@@]2(C)C(c4ccoc4)C[C@H]4O[C@]432)C1(C)C (stereo not given in full)	nt	nt	1%	nt	nt	nt
C=CCc1cc(C=C2C(=O)NC(=O)NC2=O)cc(OC)c1OCc1ccc(C(=O)O)cc1	13%	-9%	89µM*	-3%	-5%	3%
CCCC(C)C1(CC)C(=O)NC(=S)NC1=O (stereo not given)	nt	nt	6%	nt	nt	nt
C[C@@H](N)Cc1cnc[nH]1	11%	-9%	79µM*!	1%	1%	-10%
O=C1NC(=S)NC(=O)C1=Cc1c(Cl)cccc1Cl	5%	-7%	16µM*	0%	-11%	?
CC(C)C1C(=O)N2CCC[C@H]2[C@]2(O)O[C@](NC(=O)[C@@H]3C=C4c5cccc6[nH]cc(c56)C[C@H]4N(C)C3)(C(C)C)C(=O)N12 (stereo not given in full)	nt	nt	45µM*	nt	nt	nt
CC(C)C[C@H](NC(=O)[C@H](Cc1ccccc1)NC(=O)CNC(=O)[C@@H](NC(=O)[C@@H](N)Cc1ccc(O)cc1)[C@H](C)O)C(=O)N[C@H](C(=O)O)[C@H](C)O	nt	nt	0%	nt	nt	nt
CN1CCc2cc(O)cc3c2[C@H]1Cc1ccc(O)c(O)c1-3	3%	-14%	4.5µM*!	-5%	?	-13%
CCC(C)C(=O)OC1C2CC3=C4CC(=O)OC(c5ccoc5)[C@]4(C)CCC3[C@@](C)(C2=O)C(CC(=O)OC)C1(C)C (stereo not given in full)	nt	nt	40µM*	nt	nt	nt
CCOC(=S)SSC(=S)OCC	nt	nt	50µM*	nt	nt	nt
O=S(=O)(c1ccc(O)cc1)c1ccc(O)cc1	2%	-1%	-7%	-6%	-12%	-13%
CC(Cc1cccc(C(F)(F)F)c1)NCCCc1ccccc1 (stereo not given)	nt	nt	-5%	nt	nt	nt
CCC(C)NC(=O)c1c(N)n(CCCOC)c2nc3ccccc3nc12 (stereo not given)	11%	32µM*	-25%	3%	-4%	-7%[57.1 µM]
CC(=O)c1ccc(N2CCN(S(=O)(=O)c3cc(-c4onc(C)c4C)ccc3C)CC2)cc1	nt	?	11%	nt	nt	nt
O=C1C2CC=CCC2C(=O)N1SC(Cl)(Cl)Cl (stereo not given)	nt	nt	4µM*	nt	nt	nt
C=CCN1C[C@H](C)N([C@H](c2ccc(C(=O)N(CC)CC)cc2)c2cccc(O)c2)C[C@H]1C	nt	nt	11%	nt	nt	nt
O=C1NC(=O)C(=Cc2ccccc2Oc2ccc(F)cc2)C(=O)N1	1%	-19%	50µM*	-14%	3%	9%
CCCCCCCC/C=C\CCCCCCCC(=O)OC[C@@H](COP(O)(O)=S)OC	nt	nt	18µM*	nt	nt	nt
O=C(OC1Cc2c(O)cc(O)cc2OC1c1cc(O)c(O)c(O)c1)c1cc(O)c(O)c(O)c1 (stereo not given)	nt	nt	50µM*	nt	nt	nt
SMILES	EPAC2 agonist	USP1 inh	VDR inhibitor	EPAC1 ag	EPAC1 antagonist	EPAC2 antagonist
Oc1cc[c]([Hg][Cl])cc1	nt	nt	4µM*	nt	nt	nt
COc1cc2c(cc1OC)[C@@H]1C(=O)c3ccc(OC)c(CC=C(C)C)c3OC1CO2 (stereo not given in full)	nt	nt	-7%	nt	nt	nt
CCCN1CCc2cccc3c2C1Cc1ccc(O)c(O)c1-3 (stereo not given)	nt	nt	-1%	nt	nt	nt
Cc1ccc2c(c1)C1CN(C)CCC1N2C(=O)c1cccs1 (stereo not given)	-1%	-20%	-11%	5%	-19%	2%
O=C1C(I)=CC(=C(c2cc(I)c(O)c(I)c2)c2ccccc2C(=O)O)C=C1I	nt	nt	35µM*	nt	nt	nt
COc1ccc(CN2Cc3cnnn3-c3ccccc3C2C#N)cc1 (stereo not given)	5%	-26%	20µM*	4%	-7%	6%
CCC1CN2CCC1CC2C(O)c1ccnc2ccc(OC)cc12 (stereo not given)	nt	nt	3%	nt	nt	nt
O=[N+]([O-])C(Br)(CO)CO	nt	nt	5.6µM*	nt	nt	nt
CC(C)C[C@H]1C(=O)N2CCC[C@H]2[C@]2(O)O[C@](NC(=O)C3C=C4c5cccc6[nH]c(Br)c(c56)C[C@H]4N(C)C3)(C(C)C)C(=O)N12 (stereo not given in full)	10%	-12%	-2%	-7%	28%	-2%
C=CCC1C(=O)NC(=S)NC1=O	-5%	8%	89µM*	8%	-7%	-1%
O=C1NC(=O)C(=Cc2csc3ccccc23)C(=O)N1	4%	-20%	35µM*	9%	-18%	-3%
[S]=[Sb][S][Sb]=[S]	nt	nt	12%	nt	nt	nt
CC(=O)OC1CC2C(C)(C)C(=O)C=C[C@]2(C)C2CC[C@]3(C)C(=CC(=O)OC3c3ccoc3)[C@]12C (stereo not given in full)	nt	nt	20µM*	nt	nt	nt
CCN1C[C@@]2(COC)CCC(OC)[C@]34C5C[C@]6(O)[C@@H](OC)C[C@](OC(C)=O)(C([C@H](OC)C23)[C@H]14)C5[C@H]6OC(=O)c1ccc(OC)cc1 (stereo not given in full)	nt	nt	11%	nt	nt	nt
Nc1ccc2nonc2c1[N+](=O)[O-]	?	32µM*	-16%	?	1%	-1%
CC(=O)O[C@@H]1C[C@@]2(C)C(c3ccoc3)C[C@H]3O[C@]32[C@]2(C)C(=O)C(O)=C3C(C)(C)C(=O)C=C[C@]3(C)C12 (stereo not given in full)	nt	nt	14µM*	nt	nt	nt
CN1C(=O)NC(=O)/C(=C/c2ccc([N+](=O)[O-])o2)C1=O	6%	-26%	71µM*	1%	-5%	-20%
O=C1C(Cl)=C(Cl)C(=O)C(Cl)=C1Cl	nt	nt	0.71µM*	nt	nt	nt
COc1cccc(C(C)(O)c2nc(-c3cccc(F)c3)cs2)c1 (stereo not given)	6%	nt	nt	-7%	-25%	?

Screens (PubChem BioAssay)
